From PubChem BioAssay AID1159580 (chemical genetic matrix, 2015)
Out of some 5,500 compounds screened, about 2,000 (36%) were called active. Not shown: some 18% with an inconclusive outcome. Rule as the data show it: active = normalized growth mostly below about 0.91 (no sharp cut-off); inconclusive = no clear call, values can overlap the other calls; inactive = mostly above about 0.92. The list shows a part of the results.

Experiment: chemical genetic growth profiling, strain panel (AID 1159580);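 also: tested at 20 µM; growth read once vehicle control cultures reached saturation at 30 °C; 1 = growth at the plate median or of vehicle wells; lower values mean less growth of the strain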
Details: growth OD

Measured: normalized growth

C/C=C(/C(=C/C)c1ccc(O)cc1)c1ccc(O)cc1
active: S. cerevisiae deletion strains, locus YKL009W, strain mrt4, active compounds read low 0.81 | S. cerevisiae deletion strains, locus YKL085W, strain MDH1 (second series), active compounds read low 0.764 | S. cerevisiae deletion strains, locus YKL085W, strain MDH1, active compounds read low 0.764 | S. cerevisiae deletion strains, locus YKR001C, strain vps1, active compounds read low 0.531 | S. cerevisiae deletion strains, locus YLR039C, strain RIC1, active compounds read low 0.368 | S. cerevisiae deletion strains, locus YLR058C, strain SHM2, active compounds read low 0.759 | S. cerevisiae deletion strains, locus YLR262C, strain YPT6 (second series), active compounds read low 0.659 | S. cerevisiae deletion strains, locus YLR262C, strain YPT6, active compounds read low 0.292 | S. cerevisiae deletion strains, locus YLR268W, strain sec22, active compounds read low 0.866 | S. cerevisiae deletion strains, locus YLR330W, strain CHS5, active compounds read low 0.724 | S. cerevisiae deletion strains, locus YLR342W, strain FKS1 (second series), active compounds read low 0.683 | S. cerevisiae deletion strains, locus YLR371W, strain rom2, active compounds read low 0.453 | S. cerevisiae deletion strains, locus YLR418C, strain cdc73, active compounds read low 0.542 | S. cerevisiae deletion strains, locus YML016C, strain PPZ1, active compounds read low 0.914 | S. cerevisiae deletion strains, locus YML032C, strain rad52, active compounds read low 0.691 | S. cerevisiae deletion strains, locus YML120C, strain ndi1, active compounds read low 0.909 | S. cerevisiae deletion strains, locus YMR223W, strain ubp8, active compounds read low 0.745 | S. cerevisiae deletion strains, locus YMR263W, strain SAP30, active compounds read low 0.851 | S. cerevisiae deletion strains, locus YMR307W, strain GAS1, active compounds read low 0.336 | S. cerevisiae deletion strains, locus YNL067W, strain RPL9B, active compounds read low 0.863 | S. cerevisiae deletion strains, locus YNL071W, strain lat1, active compounds read low 0.906 | S. cerevisiae deletion strains, locus YNL233W, strain BNI4, active compounds read low 0.76 | S. cerevisiae deletion strains, locus YNL250W, strain rad50, active compounds read low 0.871 | S. cerevisiae deletion strains, locus YNL271C, strain bni1, active compounds read low 0.899 | S. cerevisiae deletion strains, locus YNL298W, strain CLA4, active compounds read low 0.629 | S. cerevisiae deletion strains, locus YNL307C, strain MCK1, active compounds read low 0.707 | S. cerevisiae deletion strains, locus YNR052C, strain pop2, active compounds read low 0.383 | S. cerevisiae deletion strains, locus YOL006C, strain TOP1, active compounds read low 0.456 | S. cerevisiae deletion strains, locus YOL147C, strain pex11, active compounds read low 0.839 | S. cerevisiae deletion strains, locus YOR061W, strain CKA2, active compounds read low 0.879 | S. cerevisiae deletion strains, locus YOR069W, strain VPS5, active compounds read low 0.896 | S. cerevisiae deletion strains, locus YOR144C, strain elg1, active compounds read low 0.86 | S. cerevisiae deletion strains, locus YOR184W, strain ser1, active compounds read low 0.609 | S. cerevisiae deletion strains, locus YPR163C, strain tif3, active compounds read low 0.91 | S. cerevisiae deletion strains, locus YPR167C, strain met16, active compounds read low 0.854 | S. cerevisiae deletion strains, strain wtn01, active compounds read low 0.837 | S. cerevisiae strains, strain wild type, active compounds read low 0.877
inactive: S. cerevisiae deletion strains, locus YKL068W, active compounds read low 0.961 | S. cerevisiae deletion strains, locus YKL160W, strain elf1, active compounds read low 0.947 | S. cerevisiae deletion strains, locus YKL190W, strain CNB1, active compounds read low 0.976 | S. cerevisiae deletion strains, locus YKR026C, strain gcn3, active compounds read low 0.986 | S. cerevisiae deletion strains, locus YKR091W, strain srl3, active compounds read low 0.995 | S. cerevisiae deletion strains, locus YLL001W, strain dnm1, active compounds read low 0.948 | S. cerevisiae deletion strains, locus YLL026W, active compounds read low 0.969 | S. cerevisiae deletion strains, locus YLL041C, strain sdh2, active compounds read low 0.965 | S. cerevisiae deletion strains, locus YLR027C, strain aat2, active compounds read low 0.959 | S. cerevisiae deletion strains, locus YLR102C, strain apc9, active compounds read low 0.991 | S. cerevisiae deletion strains, locus YLR113W, strain HOG1, active compounds read low 0.985 | S. cerevisiae deletion strains, locus YLR221C, strain rsa3, active compounds read low 0.982 | S. cerevisiae deletion strains, locus YLR258W, strain gsy2, active compounds read low 0.996 | S. cerevisiae deletion strains, locus YLR320W, strain mms22, active compounds read low 0.978 | S. cerevisiae deletion strains, locus YLR342W, strain FKS1, active compounds read low 0.943 | S. cerevisiae deletion strains, locus YLR357W, strain rsc2, active compounds read low 0.989 | S. cerevisiae deletion strains, locus YLR370C, strain arc18, active compounds read low 1 | S. cerevisiae deletion strains, locus YLR384C, strain iki3, active compounds read low 0.983 | S. cerevisiae deletion strains, locus YML124C, strain tub3, active compounds read low 0.971 | S. cerevisiae deletion strains, locus YMR058W, strain fet3, active compounds read low 0.932 | S. cerevisiae deletion strains, locus YMR078C, strain ctf18, active compounds read low 0.979 | S. cerevisiae deletion strains, locus YMR125W, strain sto1, active compounds read low 0.924 | S. cerevisiae deletion strains, locus YMR129W, active compounds read low 0.986 | S. cerevisiae deletion strains, locus YMR205C, strain PFK2, active compounds read low 0.958 | S. cerevisiae deletion strains, locus YMR231W, strain pep5, active compounds read low 0.975 | S. cerevisiae deletion strains, locus YNL183C, strain NPR1, active compounds read low 0.971 | S. cerevisiae deletion strains, locus YNL209W, strain ssb2, active compounds read low 1 | S. cerevisiae deletion strains, locus YNL248C, strain rpa49, active compounds read low 0.951 | S. cerevisiae deletion strains, locus YNL322C, strain KRE1 (second series), active compounds read low 0.985 | S. cerevisiae deletion strains, locus YNR049C, strain mso1, active compounds read low 0.99 | S. cerevisiae deletion strains, locus YOL012C, strain htz1 1.01 | S. cerevisiae deletion strains, locus YOR001W, strain rrp6, active compounds read low 0.967 | S. cerevisiae deletion strains, locus YOR070C, strain gyp1, active compounds read low 0.989 | S. cerevisiae deletion strains, locus YOR080W, strain dia2, active compounds read low 0.97 | S. cerevisiae deletion strains, locus YOR083W, strain WHI5, active compounds read low 0.929 | S. cerevisiae deletion strains, locus YOR106W, strain vam3, active compounds read low 0.914 | S. cerevisiae deletion strains, locus YOR136W, strain idh2, active compounds read low 0.938 | S. cerevisiae deletion strains, locus YOR231W, strain MKK1, active compounds read low 0.964 | S. cerevisiae deletion strains, locus YOR265W, strain rbl2, active compounds read low 0.976 | S. cerevisiae deletion strains, locus YOR270C, strain vph1, active compounds read low 0.911 | S. cerevisiae deletion strains, locus YOR290C, strain snf2, active compounds read low 0.971 | S. cerevisiae deletion strains, locus YOR316C, strain cot1, active compounds read low 0.993 | S. cerevisiae deletion strains, locus YPL051W, strain arl3, active compounds read low 0.956 | S. cerevisiae deletion strains, locus YPL078C, strain atp4, active compounds read low 0.901 | S. cerevisiae deletion strains, locus YPL106C, strain sse1, active compounds read low 0.975 | S. cerevisiae deletion strains, locus YPL240C, strain hsp82, active compounds read low 0.981 | S. cerevisiae deletion strains, locus YPL241C, strain CIN2, active compounds read low 0.988 | S. cerevisiae deletion strains, locus YPL256C, strain CLN2, active compounds read low 0.992 | S. cerevisiae deletion strains, locus YPR119W, strain clb2, active compounds read low 0.981 | S. cerevisiae deletion strains, locus YPR141C, strain kar3, active compounds read low 0.978
